CYP2C9 inh = blockers of cytochrome P450 2C9 activity – biochemical, luminescence, ADME assay, primary screen; P11712; CYP2C9 Supersomes, luciferin-H conversion; inhibition, % at 5 µM; actives 20% (n = 96,000);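 active means blocking of liver enzyme CYP2C9 beyond about 50% at 5 µM, limit read from the data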
CYP2C19 activ = human CYP2C19 activators, primary screen, biochemical, luminescence. Cytochrome P450 2C19 (Homo sapiens), P33261. recombinant CYP2C19, luciferin-H EGE luminescence; hits give high values; 0 = fully inhibited enzyme, 1 = untreated enzyme. activation factor at 5 µM. 96,000 tested, under 10 active;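 active means activation factor of at least 2 at 5 µM in the primary screen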;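 further: 0 = wells with 2.5 mM tranylcypromine and 1 = vehicle-only wells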
Target sequence (P33261 whole entry, looked up): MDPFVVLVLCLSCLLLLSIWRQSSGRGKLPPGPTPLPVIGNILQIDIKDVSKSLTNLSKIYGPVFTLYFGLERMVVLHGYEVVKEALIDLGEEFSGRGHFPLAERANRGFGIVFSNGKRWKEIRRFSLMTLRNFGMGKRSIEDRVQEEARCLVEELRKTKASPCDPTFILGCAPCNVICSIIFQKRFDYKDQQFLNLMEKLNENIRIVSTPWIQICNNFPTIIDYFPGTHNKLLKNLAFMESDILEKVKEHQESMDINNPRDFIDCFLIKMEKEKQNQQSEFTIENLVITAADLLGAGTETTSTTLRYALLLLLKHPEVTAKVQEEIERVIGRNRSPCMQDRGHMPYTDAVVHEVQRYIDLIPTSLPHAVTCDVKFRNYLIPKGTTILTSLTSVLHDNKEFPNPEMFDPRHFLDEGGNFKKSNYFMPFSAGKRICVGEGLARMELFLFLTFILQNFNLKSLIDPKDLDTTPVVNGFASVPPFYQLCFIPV
MRP1 act = H69AR viability gain despite doxorubicin, primary screen, MRP-1 activator project, H69AR cells, CellTiter-Glo; viability increase, % at 10 µM; actives 0.61% (n = 140,000); viability rescue; AID 799, 2007;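 active means viability gain under doxorubicin at or above a set limit, the compound median plus 3 SD, cut at about 4.7% in these data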;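 further: MRP-1 overexpressing cells given doxorubicin 25 µM after compound pretreatment; 18-22 h compound pretreatment then 72 h with doxorubicin before readout; 0% = doxorubicin-only wells and 100% = vehicle-treated cells without doxorubicin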
CYP2C9 act = human CYP2C9 activators, primary screen, biochemical, luminescence. Cytochrome P450 2C9 (Homo sapiens), P11712. recombinant CYP2C9, luciferin-H conversion; hits give high values; factor 1 = untreated enzyme, 0 = blocked. activation factor at 5 µM. actives 1.4% (n = 96,000);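 active means activation factor of 2 or more for CYP2C9 at a 5 µM dose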;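 further: 0 = sulfaphenazole-blocked wells and 1 = vehicle-only wells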
MRP resist rev = reversal of MRP1-mediated doxorubicin resistance, primary screen, H69AR cells, doxorubicin co-treatment | H69AR cells + 2 uM doxorubicin, CellTiter-Glo, 72 h | differential viability (reversal), % at 10 µM | actives 0.04% (n = 85,000);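 active means viability drop by adding the cancer drug above about 55%, with treated viability meeting a 40% cutoff, limit read from the data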;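 further: viability without doxorubicin minus viability with 2 µM doxorubicin for each compound; larger differential means the compound sensitizes cells more to doxorubicin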
CYP2C19 inh = blockers of cytochrome P450 2C19 activity – biochemical, luminescence, ADME assay, primary screen; P33261; actives 21% (n = 96,000); AID 778, 2007; inhibition, % at 5 µM; CYP2C19 Supersomes, luciferin-H EGE luminescence, 30 min;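 active means CYP2C19 inhibition above a set limit at 5 µM in the primary screen, cut at about 50% in these data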;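 further: plate controls were negative control wells for no effect and 2.5 mM tranylcypromine positive control for full effect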
* = called active by the depositor; · = no result given. Hits are enriched below; roughly 21% of the tested compounds scored in any of these assays.

SMILES	CYP2C9 inh	CYP2C19 activ	MRP1 act	CYP2C9 act	MRP resist rev	CYP2C19 inh
COc1ccc(-c2noc(CSc3nnc(Cc4ccccc4)n3-c3cccc(C)c3)n2)cc1OC	55*	0	-2	0.5	9	98*
N#Cc1ccccc1Sc1ccccc1N	59*	0.4	-2	0.4	·	57*
COC(=O)c1ccc(NC(=O)CCN2CCN(Cc3ccccc3)CC2)cc1	·	·	-3	·	7	·
Clc1ccc(-c2nnc3sc(-c4ccc(Br)o4)nn23)c(Cl)c1	21	0.4	-3	0.8	·	58*
CCCn1c(CN(C)Cc2ccccc2)nc2c1c(=O)n(C)c(=O)n2C	·	·	0	·	-7	·
CCOC(=O)CSC1=C(C#N)C(c2ccc3c(c2)OCO3)CC(=O)N1 (stereo unspecified)	6	0.7	-4	0.9	-26	32
CCc1c(C)nc2ncnn2c1N1CCC(C(=O)N2CCN(c3ccccc3)CC2)CC1	3	0.8	·	1	4	19
COc1ccccc1OCc1ccc(C(=O)OCC2CCCO2)o1 (stereo unspecified)	-16	0.2	-1	1.2	-25	76*
O=C(CSc1nc2ccccc2s1)Nc1ccc(N2CCOCC2)c(Cl)c1	·	·	-1	·	·	·
CCOC(=O)CCS(=O)(=O)c1ccc(-c2ccc(S(=O)(=O)CCC(=O)OCC)cc2)cc1	-4	1.2	-2	1	·	-20
O=C(CCc1ccc(CCC(=O)c2cccs2)s1)c1cccs1	93*	0.1	0	0.1	16	89*
Cc1cccnc1NC(=O)C1CCCN(S(=O)(=O)c2ccc3c(c2)oc(=O)n3C)C1 (stereo unspecified)	40	0.8	-1	0.6	-7	23
CCN(CC)C(=O)CSc1nc2sc3c(c2c(=O)n1-c1ccc(C)cc1)CC(C)(C)SC3	96*	0.5	0	0	1	52*
O=S(=O)(N1CCOCC1)n1c(Cc2ccccc2)nc2ccccc21	49	0.3	-1	0.5	11	75*
CCC(C)NC(=O)C1CCN(S(=O)(=O)c2ccc(OC)cc2)CC1 (stereo unspecified)	-14	0.8	-1	1.1	7	19
Cc1ccc(N(Cc2ccc([N+](=O)[O-])cc2)C(=O)c2ccco2)cc1	96*	0.7	-3	0	·	25
CCOc1ccccc1C(=O)OCC(=O)Nc1ncc(C(F)(F)F)cc1Cl	29	0.1	0	0.7	22	93*
COc1ccc(C2(CNC(=O)Cc3ccc(OC)c(OC)c3)CCOCC2)cc1	-17	1.1	-2	1.2	1	-11
CCCCNC(=O)c1onc(CSc2ccc(F)cc2)c1C(=O)O	58*	0.9	-1	0.4	·	6
Nc1ccc(-c2n[nH]c(=O)c3ccccc23)cc1N	-54	1.1	-6	1.5	-3	-8
O=C(CN1CCOCC1)Nc1scc(-c2ccccc2)c1C(=O)N1CCOCC1	32	0.8	-2	0.7	-2	25
Cc1cc(C)n(S(=O)(=O)c2ccc(Cl)c(Cl)c2Cl)n1	-73	0.3	-4	1.7	2	69*
Cc1ccc(C(=O)N/C(=C\c2cccs2)C(=O)NCC2CCCO2)cc1C (stereo unspecified)	·	·	-2	·	·	·
COC(=O)Cn1cnc2c1c(=O)n(C)c(=O)n2C	·	·	-2	·	5	·
CCCN1C/C(=C/c2ccc3c(c2)OCO3)C(=O)/C(=C/c2ccc3c(c2)OCO3)C1	·	·	-6	·	·	·
SMILES	CYP2C9 inh	CYP2C19 activ	MRP1 act	CYP2C9 act	MRP resist rev	CYP2C19 inh
O=C(O)c1ccc(NS(=O)(=O)c2ccc3c(c2)OCCO3)cc1	-19	1.2	-2	1.2	-11	-17
Cc1ccc(C)c(-n2c(SCC(N)=O)nnc2-c2ccccn2)c1	16	1	-2	0.8	-10	5
COC(=O)C1=C(N)OC2=C(C(=O)CCC2)C1c1cccs1 (stereo unspecified)	23	0.7	-1	0.8	10	34
COc1ccccc1-c1c(C)nn2c(N3CCN(c4ccccc4OC)CC3)cc(C)nc12	50	0.2	-3	0.5	1	76*
COc1ccc(NC(=O)CSc2nc3nc(-c4cccs4)cc(C(F)(F)F)c3c(=O)[nH]2)c(OC)c1	·	·	-1	·	·	·
Cc1cc(-n2c(C)cc(C(=O)CSc3nnc4sc5ccccc5n34)c2C)no1	16	0.1	0	0.8	-2	87*
COc1ccc(CCCc2nnc(SCC(=O)Nc3ncc(C)s3)o2)cc1	48	0.7	-3	0.5	6	33
CC1=C(C#N)C(Nc2ccc(Cl)cn2)(C(F)(F)F)C(=O)N1 (stereo unspecified)	21	0.2	-3	0.8	11	83*
Cc1cccc(C)c1Nc1nnc(SCc2cn3cccc(C)c3n2)s1	·	·	0	·	·	·
O=C(Cc1cn2ccsc2n1)Nc1nc2c(s1)CCCC2	52*	0.5	0	0.5	18	47
Cc1ccc(S(=O)(=O)N2CCN(C(=O)N(c3ccccc3)c3ccccc3)CC2)cc1	52*	0.5	0	0.5	-1	51*
Cc1ccc(C2=CC(c3cccs3)n3nnnc3N2)cc1 (stereo unspecified)	82*	0	-4	0.2	·	97*
CC(C)=CCC(C)(C)C1OCCN1C(=O)c1ccccc1 (stereo unspecified)	44	0.3	-1	0.6	11	71*
COC(=O)C(C)Oc1ccc2c3c(c(=O)oc2c1)CCCCC3 (stereo unspecified)	82*	0.3	1	0.2	7	75*
CC(=O)Cc1nsc(NC(=O)c2c(-c3ccccc3Cl)noc2C)n1	75*	1	-3	0.2	4	1
Fc1ccc(Br)cc1C1C=C(c2ccc(Br)s2)Nc2ncnn21 (stereo unspecified)	46	0	-2	0.5	-19	96*
c1ccc(-c2noc(CSc3nnc(Cc4cccs4)n3-c3ccccc3)n2)cc1	·	·	-3	·	0	·
CCSc1nnc(-c2ccc(C)cc2)c2ccccc12	·	·	5.6*	·	·	·
CCCCCn1c(C(Cc2ccccc2)NC(C)=O)nc2ccccc21 (stereo unspecified)	23	0.3	-1	0.8	4	74*
O=c1cc(-c2ccccc2)n(S(=O)(=O)c2ccccc2)o1	-7	0.5	-1	1.1	-16	52*
O=S(=O)(Nc1ccc2c(c1)OCCO2)c1ccc2oc3ccccc3c2c1	98*	0	1	0	19	100*
CCOc1ccc(S(=O)(=O)Nc2ccc(F)cc2)c(C)c1C	100*	0	-5	0	-5	100*
Cn1c(-c2ccc(C=O)s2)nc2c3ccccc3c3ccccc3c21	24	1.1	-1	0.8	-17	-10

Assay outcomes as filed in PubChem BioAssay.
